# Bioassay records from PubChem.
# Sampled rows, rich in hits. Any-hit rate of the full collection: about 1.2%.
# TRPV1 potentiator = potentiators of human vanilloid receptor 1 (TRPV1). Q8NER1. TRPV1-expressing cells, Fluo-8 calcium influx, capsaicin EC20 potentiation. potentiation, % at 8.33 µM. 320,000 tested, 0.02% active. AID 540277; in the data active means potentiation above about 80%; inconclusive means between about 30% and that limit; further: 0% is about no effect
# Target sequence (Q8NER1 whole entry, looked up): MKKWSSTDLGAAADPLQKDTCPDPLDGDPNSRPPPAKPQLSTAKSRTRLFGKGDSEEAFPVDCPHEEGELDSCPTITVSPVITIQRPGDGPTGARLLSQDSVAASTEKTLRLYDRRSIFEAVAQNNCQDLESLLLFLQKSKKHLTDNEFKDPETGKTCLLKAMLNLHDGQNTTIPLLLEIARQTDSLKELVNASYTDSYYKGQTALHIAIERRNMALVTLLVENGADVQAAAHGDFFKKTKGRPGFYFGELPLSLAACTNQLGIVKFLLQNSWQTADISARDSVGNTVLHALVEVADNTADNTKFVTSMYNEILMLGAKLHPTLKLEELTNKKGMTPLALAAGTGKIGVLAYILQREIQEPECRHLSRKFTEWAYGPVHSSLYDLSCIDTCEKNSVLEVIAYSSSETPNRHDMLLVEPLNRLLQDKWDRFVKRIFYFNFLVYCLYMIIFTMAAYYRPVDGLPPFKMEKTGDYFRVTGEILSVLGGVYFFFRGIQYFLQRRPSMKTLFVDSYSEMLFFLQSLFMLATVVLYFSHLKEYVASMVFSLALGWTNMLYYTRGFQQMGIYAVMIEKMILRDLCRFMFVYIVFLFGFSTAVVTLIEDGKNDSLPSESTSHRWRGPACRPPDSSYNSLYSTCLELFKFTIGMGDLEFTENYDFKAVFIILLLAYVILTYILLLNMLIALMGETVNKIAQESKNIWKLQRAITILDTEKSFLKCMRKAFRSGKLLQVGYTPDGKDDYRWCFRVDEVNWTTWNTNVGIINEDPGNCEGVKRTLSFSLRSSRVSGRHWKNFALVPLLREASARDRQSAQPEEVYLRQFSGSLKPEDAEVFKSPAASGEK
#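 Fluo-8 calcium influx in TRPV1-expressing cells, kinetic read (ex 480/em 520 nm). Compound added and read 3 min for agonist activity, followed by capsaicin at EC20 final and 2 min further read for enhancement.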
# KCNH2 3.1 block = KCNH2 3.1 (human) potassium channel inhibition. U2OS KCNH2 3.1, thallium flux FluxOr; active compounds read low. 340,000 tested, 0.95% active. activity change, % (tested at about 1.8 µM);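 active means maximum activity change below -70%; inconclusive means maximum activity change from -70% to -50%; inactive means maximum activity change above -50%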;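 further: thallium influx rate constant from kinetic fluorescence after stimulation buffer; on the % scale 0 is the no-effect control and ±100 the full control effect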
#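 Normalized rate constant (relative to positive and negative DMSO controls) derived from a 2 min kinetic fluorescence read after stimulation; U2OS cells expressing the 3.1 isoform via virus at 1.77 x 10^8 /mL.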
# TRPV1 agonist = activates the human vanilloid receptor TRPV1; TRPV1-expressing cells, Fluo-8 calcium influx, agonist mode; activation, % at 8.33 µM; 320,000 tested, 0.19% active; in the data active means activation above about 80%; inconclusive means between about 30% and that limit; further: 0% is about no effect
#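 Fluo-8 calcium influx in TRPV1-expressing cells, kinetic read (ex 480/em 520 nm). Compound added and read 3 min for agonist activity, followed by capsaicin at EC20 final and 2 min further read for enhancement.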
# KCNH2 WT inh = blocks the wildtype human KCNH2 potassium channel. Q12809. U2OS, BacMam KCNH2, thallium flux FluxOr; active compounds read low. activity change, % at 1.84 µM. 340,000 tested, 0.37% active. AID 720551;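 active means maximum activity change below -70%; inconclusive means maximum activity change between -70% and -50%; inactive means maximum activity change above -50%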; further: on the % scale 0 is the no-effect control and ±100 the full control effect
#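 U2OS cells transduced with wild-type KCNH2 virus are loaded with FluxOr dye for 45 min, and thallium flux is measured in kinetic reads before and after stimulation buffer. Rate constants are normalized to DMSO controls.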
# * marks the source's active call; other numbers are inactive results; i = inactive; ? = inconclusive; . = not tested or not shown; ! = not confirmed by another sample.
SMILES,TRPV1 potentiator,KCNH2 3.1 block,TRPV1 agonist,KCNH2 WT inh
COc1ccc(NC(=O)c2ccccc2)cc1NS(=O)(=O)c1ccc(F)cc1,-5,18,5,6
C[C@@H]1CN([C@@H](C)CO)C(=O)CCCn2nncc2CO[C@H]1CN(C)Cc1ccc2cccnc2c1,.,6,.,-1
CCOc1ccc(S(=O)(=O)N2CCC(C(=O)OC(C)C(=O)NC3CCCCC3C)CC2)cc1 (stereo unspecified),-5,-144*,1,-203*
O=C(Nc1ncccc1O)c1ccc(S(=O)(=O)NCc2ccco2)cc1,.,-30,.,-19
Cc1ccc(-n2nc(C(=O)N3CCOCC3)cc2-c2ccc(Cl)cc2)cc1,1,?,89*,-32
CCCOC(=O)NC(CC)COC(=O)Nc1cc(C)ccc1C (stereo unspecified),4,0,?,-8
CC(C)(C)S(=O)(=O)c1cnc2c(S(=O)(=O)c3ccccc3)cnn2c1N,2,-21,-1,-2
O=C(CCCNC(=O)/C(=C/c1ccc(Br)cc1)NC(=O)c1ccccc1)OCc1ccccc1,2,-113*,5,0
CCC(Oc1ccccc1)C(=O)N1CCC(C(N)=O)CC1 (stereo unspecified),.,-2,.,-109*
CSCCC(NS(=O)(=O)c1cccc(C(F)(F)F)c1)C(=O)Nc1ccccc1N1CCCC1 (stereo unspecified),-3,4,5,-12
Cc1cccc(N2CCN(C(=O)N3CCOCC3)CC2)c1C,-7,-8,9,-4
O=C(NCC(=O)N1CC=C(c2ccccc2)CC1)c1ccc(OC(F)F)cc1,.,-80*,.,35
O=C(CN1CCC(n2nnc3cc(C(F)(F)F)ccc32)CC1)Nc1ccc2c(c1)CCC2,-1,-78*,4,-45
COc1ccc(Cc2nnc(NCCO)[nH]c2=O)cc1OC,-3,9,0,-118*
NS(=O)(=O)c1ccc(NC(=O)c2ccc3c(c2)OCO3)cc1,-17,0,?,-6
CC(NS(=O)(=O)c1cc(C(F)(F)F)ccc1Cl)C(=O)N(C)C1CCN(C)CC1 (stereo unspecified),.,8,.,24
COc1ccc(C(=O)Nc2ccc(NC(=O)c3cccs3)cc2)cc1Cl,18,-13,3,.
Brc1ccc(CNc2cc3c(cc2Br)OCCO3)cc1,5,3,-1,5
COc1ccc(CCNC(=O)Cn2c(=O)n(CC3CCCO3)c(=O)c3cc(OC)c(OC)cc32)cc1OC (stereo unspecified),3,-141*,-2,29
O=C(NCc1ccc(Cl)cc1)C1CCN(S(=O)(=O)c2cccnc2)CC1,6,4,9,-5
CC1(C)COC(c2cc3c(cc2Br)OCO3)OC1,.,-2,.,-1
CCOc1ccc(NC(=O)CN2C(=O)c3ccccc3C2=O)cc1,10,0,3,.
Cc1ccc(-c2csc3nc[nH]c(=S)c23)cc1,-17,-3,-3,-9
O=C(CN1CCN(Cc2ccccc2)CC1)N/N=C/c1ccc(Br)s1,-1,-34,-4,12
O=c1c2c3c(sc2ncn1/N=C/c1cccnc1)CCCC3,-8,-77*,19,9
SMILES,TRPV1 potentiator,KCNH2 3.1 block,TRPV1 agonist,KCNH2 WT inh
COc1ccc(C(=O)C2CCN(C(=O)c3ccc(F)cc3)CC2)cc1,-17,0,6,1
COc1ccccc1C1CCN(Cc2ccc3ccccc3c2)CC1,-9,-188*,2,-209*
Cc1ccc(C(=O)N/C(=C\c2ccc(Cl)cc2)C(=O)NCCN2CCOCC2)cc1,8,?,-7,-93*
COc1cccc(-c2nc(CS(=O)(=O)CC(=O)Nc3c(C)cccc3C)c(C)o2)c1,6,-104*,2,3
COC(=O)c1sccc1NC(=S)N(C)C1CCCCC1,-3,12,13,3
COc1ccc(NC(=O)CN(C)C(=O)c2cc(CN3C(=O)c4ccccc4C3=O)ccc2OC)cc1,1,-4,1,9
O=C(CCCC(=O)N(c1ccc2c(c1)OCCO2)C(C(=O)NC1CCCCC1)c1ccc(F)cc1)Nc1ccccn1 (stereo unspecified),-21,-76*,16,-4
c1ccc(CN(CC2=NCCN2)c2ccccc2)cc1,6,-19,3,8
N=c1c(C(=O)NCc2ccc(F)cc2)cc2c(=O)n3ccccc3nc2n1CC1CCCO1 (stereo unspecified),-21,-86*,?,-122*
Oc1ccc2ccccc2c1C=Nc1ccc(Cl)cn1,?,-114*,-1,5
O=C(NN=Cc1ccccc1OC(F)F)c1ccc(NS(=O)(=O)c2cccs2)cc1,.,1,.,9
CN(Cc1cnc2nc(N)nc(N)c2n1)c1ccc(C(=O)NC(CCC(=O)O)C(=O)O)cc1 (stereo unspecified),.,14,.,-8
COc1ccccc1/C=N/NC(=O)c1csc(C)c1C,10,.,2,0
CC1(c2ccc3ccccc3c2)NC(=O)N(CC(=O)O)C1=O (stereo unspecified),-1,0,1,3
COc1ccc(NC(=O)c2ccc(-c3ccccc3)cc2)cc1NS(=O)(=O)c1ccc(F)cc1,-15,-77*,0,-2
CC1(C(=O)NNC(=O)C2CCCCC2)CC1(Cl)Cl (stereo unspecified),7,-17,2,-4
COCOCCn1cc(CN2CCS(=O)(=O)N(Cc3ccc(-c4ccc(Cl)nc4)cc3)C(C(C)C)C2=O)nn1 (stereo unspecified),.,-7,.,-19
COc1ccc2[nH]c(C(=O)N3CCC(n4nccc4NC(=O)C4CC4)CC3)c(C)c2c1,5,0,2,-2
C[C@H](CO)N1C[C@H](C)[C@@H](CN(C)S(=O)(=O)c2cn(C)cn2)Oc2c(NC(=O)Nc3ccc4c(c3)OCO4)cccc2C1=O,.,-123*,.,-4
Cc1ccc(N(Cc2ccccc2)C(=O)c2cccc(S(=O)(=O)N3CCN(C)CC3)c2)cc1,-4,-5,4,25
CSCCC(NS(=O)(=O)c1ccc(Br)cc1)C(=O)OCC(=O)NC1CC1 (stereo unspecified),1,13,-1,3
NC(=O)C1CCN(CC(=O)Nc2ccccc2Sc2ccc(Cl)cc2)CC1,0,-1,?,5
CCOc1ccccc1CN1CCNC(=O)C1CC(=O)NCCC1=CCCCC1 (stereo unspecified),2,-109*,8,21
O=C(Nc1ccnn1C1CCN(C/C=C/c2ccccc2)CC1)c1ccccc1,11,-91*,-5,-91*
COc1cccc(C2c3[nH]c4ccccc4c3C[C@H]3C(=O)N(CCCOC(C)C)CC(=O)N23)c1 (stereo partly specified),6,-156*,3,4
CCN(CC)c1ccc(S(=O)(=O)N2CCOCC2)cc1NC(=O)CSc1nncs1,-4,-187*,-8,-215*
O=C(Nc1ccccc1N1CCN(C(=O)c2ccccc2)CC1)c1cc(Br)ccc1Cl,-5,-92*,?,?
CSc1nc(N)c(NC(=O)c2ccc(Br)o2)c(=O)[nH]1,-13,.,-3,21
C=CCOC(=O)C(C#N)c1nc2ccccc2nc1N1CCN(Cc2ccccc2)CC1 (stereo unspecified),-3,-87*,1,?
